{"source": "PubChem BioAssay AID463190", "about": "(Sanford-Burnham Center for Chemical Genomics, 2010)", "note": "Out of some 330,000 compounds screened, about 7,300 (2.2%) were called active. The entries come from a sample that favours actives as a whole. Unmarked numbers belong to inactive results.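 How the source made its calls: active means inhibition of at least 40%; inactive means the rest.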"}
{"test": "growth inhibitors of tim10-1 mutant yeast, primary screen, luminescence, uHTS (AID 463190);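 further: mutant grown at 25 °C; 0% = DMSO wells with yeast and 100% = wells holding no yeast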", "details": "S. cerevisiae tim10-1 ts strain growth, BacTiter-Glo, 24 h; at 20 µM; stronger effect = higher value"}
{"smiles": "O=C(NCc1ccccc1)C(c1cccnc1)N(C(=O)c1csnn1)c1ccc(F)cc1", "note": "(stereo unspecified)", "inhibition": "-25%"}
{"smiles": "Oc1c(CN2CCCC2)cc(COCc2ccccc2)c2cccnc12", "inhibition": "14.6%"}
{"smiles": "Cc1cccc(C)c1NC(=O)CN1C(=O)C(C)Oc2ccccc21", "note": "(stereo unspecified)", "inhibition": "3.34%"}
{"smiles": "FC(F)(F)c1nnc2c3ccccc3c(Cl)nn12", "inhibition": "17.8%"}
{"smiles": "O=C1Nc2ccc(Br)cc2/C1=N/N=C/C1=C(N2CCOCC2)C(=C\\c2ccccc2)/CC1", "inhibition": "45.5% (active)"}
{"smiles": "Cc1ccccc1OCC(=O)NNC(=O)c1ccc(-n2cncn2)c([N+](=O)[O-])c1", "inhibition": "-11%"}
{"smiles": "O=C(CSc1nnc(Cn2cnc3ccccc32)o1)c1ccccc1", "inhibition": "24.1%"}
{"smiles": "COc1ccc(S(=O)(=O)/N=C2\\C=C(NS(=O)(=O)c3ccccc3)C(=O)c3ccccc32)cc1", "inhibition": "31.1%"}
{"smiles": "COc1ccc(-n2nc(C(=O)NCC(=O)N3CCN(c4ccccc4OC)CC3)c3ccccc3c2=O)c(OC)c1", "inhibition": "1.49%"}
{"smiles": "CCOC(=O)C1CCN(C(=O)c2ccccc2N(C)S(=O)(=O)c2ccccc2)CC1", "inhibition": "25%"}
{"smiles": "COc1cc(/C=C/C2=CC(C)(C)NC(=S)N2)cc(OC)c1OC", "inhibition": "16.4%"}
{"smiles": "O=C(NNc1c2ccccc2nc2ccccc12)c1cc2ccccc2cc1O", "inhibition": "48.9% (active)"}
{"smiles": "N/C(Cc1ccc([N+](=O)[O-])cc1)=N\\OC(=O)COc1ccc2ccccc2c1", "inhibition": "68.6% (active)"}
{"smiles": "COc1cc([N+](=O)[O-])ccc1NC(=O)COC(=O)CCOc1ccc(C)cc1", "inhibition": "50.3% (active)"}
{"smiles": "COC(=O)CCc1sc(Nc2ccc(Br)cc2)nc1-c1ccc(OC)cc1", "inhibition": "46.4% (active)"}
{"smiles": "COc1ccccc1N(CCOc1ccccc1)S(=O)(=O)c1ccccc1", "inhibition": "7.59%"}
{"smiles": "CC1=C(C(N)=O)C(c2ccc(Br)cc2)n2ncnc2N1", "note": "(stereo unspecified)", "inhibition": "10.7%"}
{"smiles": "O=S(=O)(/N=C(/Nc1ccccn1)c1ccccc1)c1ccc(Cl)cc1", "inhibition": "20.8%"}
{"smiles": "COCCNC(=S)N(CCc1c(C)[nH]c2ccc(C)cc12)Cc1cccnc1", "inhibition": "11.6%"}
{"smiles": "CCCc1nc2c(c(=O)c3ccccc3n2C)c(=O)n1C1CCCCCC1", "inhibition": "43.1% (active)"}
{"smiles": "CCS(=O)(=O)Nc1ccc(C2=NN(S(=O)(=O)c3ccc(F)cc3)C(c3ccco3)C2)cc1", "note": "(stereo unspecified)", "inhibition": "13.9%"}
{"smiles": "O=C(CC1CCCCC1)NCc1ccccc1", "inhibition": "11.1%"}
{"smiles": "Cc1nc(-c2ccc(Cl)cc2)sc1C(=O)CBr", "inhibition": "50.9% (active)"}
{"smiles": "Cc1nc(Cl)c2oc3ccccc3c2n1", "inhibition": "0.846%"}
{"smiles": "Cc1ccccc1NCC(=O)N/N=C\\c1ccc([N+](=O)[O-])s1", "inhibition": "53.3% (active)"}
{"smiles": "Cc1cccc(CN2CCC(CNC(=O)Nc3ccc(F)c(Cl)c3)CC2)c1", "inhibition": "41.3% (active)"}
{"smiles": "Nc1nonc1-n1nnc(C(=O)N/N=C/c2c[nH]c3ccccc23)c1-c1ccccc1", "inhibition": "11.6%"}
{"smiles": "C/C(=N\\Nc1nc(N2CCOCC2)nc(N2CCOCC2)n1)c1ccc([N+](=O)[O-])cc1", "inhibition": "14%"}
{"smiles": "Cc1c(C(=O)NCCN2CCOCC2)sc2nc(-c3ccc(F)cc3)cn12", "inhibition": "4.04%"}
{"smiles": "NS(=O)(=O)c1cc2c(cc1Cl)NC(C(Cl)Cl)NS2(=O)=O", "note": "(stereo unspecified)", "inhibition": "0.045%"}
{"smiles": "CCOc1ccc(NC(=O)N(CCC(C)C)C(C)c2ccco2)cc1", "note": "(stereo unspecified)", "inhibition": "15.1%"}
{"smiles": "O=C(CCCN1C(=O)/C(=C/c2ccccc2)SC1=S)Nc1ccc(O)cc1", "inhibition": "40.5% (active)"}
{"smiles": "Cc1ccc(C(=O)C(C)OC(=O)Cc2n[nH]c(=O)c3ccccc23)cc1C", "note": "(stereo unspecified)", "inhibition": "-2.29%"}
{"smiles": "O=C(c1ccc(S(=O)(=O)c2ccccc2)cc1)N1CCCCCC1", "inhibition": "15.7%"}
{"smiles": "O=C(CSC(=S)N1CCOCC1)c1cc(Br)cc(Br)c1O", "inhibition": "50.1% (active)"}
{"smiles": "O=C(Cc1ncc(C(F)(F)F)cc1Cl)Nc1cccc(Br)c1", "inhibition": "47.5% (active)"}
{"smiles": "S=c1[nH]nc(COc2ccccc2)n1-c1ccccc1", "inhibition": "21.4%"}
{"smiles": "Cc1ccc(SC(C)C(=O)NCc2ccc(F)cc2)cc1", "note": "(stereo unspecified)", "inhibition": "9.06%"}
{"smiles": "C#CCN1C(=O)C(O)(CC(=O)c2cc(OC)ccc2OC)c2ccccc21", "note": "(stereo unspecified)", "inhibition": "41.9% (active)"}
{"smiles": "O=S(=O)(O)CCN1CCOCC1", "inhibition": "6.54%"}
{"smiles": "CCOP(=O)(OCC)C(Nc1cccc(C)c1)c1ccc(F)cc1", "note": "(stereo unspecified)", "inhibition": "20.8%"}
{"smiles": "O=C(N/N=C/c1cccc(Br)c1)c1ccc(N2CCCC2=O)cc1", "inhibition": "-37.8%"}
{"smiles": "CC12COC3(C(=O)Nc4ccc(Cl)cn4)CC1CCC32C", "note": "(stereo unspecified)", "inhibition": "33.3%"}
{"smiles": "Cc1cccc(C2=N/C(=C/c3cccs3)C(=O)O2)c1", "inhibition": "31.5%"}
{"smiles": "O=C(O)C(c1ccccc1)C1(O)CCCCC1", "note": "(stereo unspecified)", "inhibition": "2.11%"}
{"smiles": "O=C1C=CC(=O)N1c1ccc(N2CCCCC2)cc1", "inhibition": "93% (active)"}
{"smiles": "Cc1ccc2nc(NCCCNC(=O)c3cnccn3)c(C#N)cc2c1", "inhibition": "8.4%"}
{"smiles": "CCOc1cc(C)ccc1OCc1nnc(SCC(=O)Nc2cccc(C(=O)O)c2)n1-c1ccccc1", "inhibition": "4.93%"}
{"smiles": "Nc1cc(OC(=O)c2ccccc2Br)nn1S(=O)(=O)c1ccccc1", "inhibition": "57.5% (active)"}
{"smiles": "Cc1nc(SC(C)C)[nH]c(=O)c1Cc1ccccc1", "inhibition": "18.7%"}
{"smiles": "O=C(/C=C/c1ccc(Cl)cc1Cl)c1cccnc1", "inhibition": "25%"}
{"smiles": "O=C(c1cccc(C(=O)N2CCN(c3ccc(F)cc3)CC2)c1)N1CCN(c2ccc(F)cc2)CC1", "inhibition": "40.1% (active)"}
{"smiles": "CCOC(=O)C1Nc2ccc(C(F)(F)F)cc2C2C=CCC12", "note": "(stereo unspecified)", "inhibition": "26.6%"}
{"smiles": "COc1ccccc1C(=O)NCCn1cc(SCC(=O)NCc2ccco2)c2ccccc21", "inhibition": "29.1%"}
{"smiles": "Cc1ccc2c(c1)nnc1nnc(SCC(=O)O)n12", "inhibition": "-10.5%"}
{"smiles": "O=C1COc2ccc(C(=O)CSc3ccc(Br)cc3)cc2N1", "inhibition": "14%"}
{"smiles": "O=C(Nc1cccc(Cl)c1)c1cncn1-c1ccc(F)cc1", "inhibition": "41.7% (active)"}
{"smiles": "O=C(CN1CCN(c2ccccc2)CC1)Nc1ccc(F)cc1", "inhibition": "-0.126%"}
{"smiles": "C[C@@H](NC(=O)[C@@H]1Cc2ccccc2CN1)C(=O)NC1CCCC1", "inhibition": "5.23%"}
{"smiles": "COc1cc(SC)ccc1C(=O)NCCOc1ccccc1Cl", "inhibition": "20%"}
{"smiles": "CCOC(=O)C(=CNc1cccc(C)n1)C(=O)OCC", "inhibition": "-6.8%"}
{"smiles": "COc1ccc(CCNC(=O)c2ccc(CS(=O)(=O)c3ccc(Br)cc3)o2)cc1OC", "inhibition": "24.5%"}
{"smiles": "CCO[C@H]1OC(C(=O)O)=C[C@@H](C2CCCCC2)[C@@H]1CCCO", "inhibition": "-21.3%"}
{"smiles": "Fc1cccc2ncnc(OCc3ccccc3)c12", "inhibition": "5.91%"}
{"smiles": "COc1cc(NC(=O)COC(=O)c2ccc([N+](=O)[O-])s2)cc(OC)c1OC", "inhibition": "30.9%"}
{"smiles": "CC(C)(Oc1ccc(C2CC2(Cl)Cl)cc1)C(=O)O", "note": "(stereo unspecified)", "inhibition": "9.95%"}
{"smiles": "Cc1cccc(-c2c(NC(=O)c3ccco3)oc3ccc(Cl)cc3c2=O)c1", "inhibition": "7.38%"}
{"smiles": "Cc1ccccc1OCC(=O)Nc1ccc2c(c1)ncn2C", "inhibition": "5.78%"}
{"smiles": "COc1ccc(C2=NO[C@@H]3C(=O)N(Cc4ccccc4)C(=O)[C@H]23)cc1OC", "inhibition": "14.3%"}
{"smiles": "Cc1cc(C)n(C(=O)CCNC(=O)c2ccccc2Cl)n1", "inhibition": "-10.3%"}
{"smiles": "CC(=O)Oc1cccc(C(=O)Nc2ccccc2NC(=O)c2cccc(OC(C)=O)c2)c1", "inhibition": "-9.31%"}
{"smiles": "C#CCOCCOCCOCCNc1nc(N2CCN(C(=O)[C@H](CO)n3cc([C@@H](N)C(C)C)nn3)CC2)nc(N2CCN(C(=O)[C@H](CCC(=O)O)n3cc([C@@H](N)[C@H](C)CC)nn3)CC2)n1", "inhibition": "9.15%"}
{"smiles": "CN(Cc1cccs1)C(=O)Cc1c[nH]c2ccccc12", "inhibition": "14.6%"}
{"smiles": "O=C(CSc1cccc2cccnc12)N/N=C/c1cccnc1", "inhibition": "51.7% (active)"}
{"smiles": "CCCn1nc(C(=O)NNC(=O)CCOc2ccccc2OCC)c2ccccc2c1=O", "inhibition": "17.6%"}
{"smiles": "Cc1cccc(OCC(=O)NCCNC(=O)c2cccnc2)c1", "inhibition": "-27.3%"}
{"smiles": "O=C1c2cccc3c([N+](=O)[O-])ccc(c23)C(=O)N1CC1CCCO1", "note": "(stereo unspecified)", "inhibition": "71.2% (active)"}
{"smiles": "O=C1NC[C@@H](c2ccccc2)OC(=O)[C@H](Cc2ccc(F)cc2)CC/C=C/C[C@H]1CC(=O)N(CCO)Cc1ccccc1", "inhibition": "3%"}
{"smiles": "CCc1nccn1S(=O)(=O)c1cccc([N+](=O)[O-])c1", "inhibition": "-8.99%"}
{"smiles": "CCc1ccc(S(=O)(=O)Nc2ccc(C)c(NS(C)(=O)=O)c2)cc1", "inhibition": "-0.664%"}
{"smiles": "C[C@H](CO)N1C[C@H](C)[C@@H](CN(C)S(=O)(=O)c2ccc(F)cc2)Oc2c(NC(=O)Nc3ccccc3)cccc2C1=O", "inhibition": "-4.64%"}
{"smiles": "CCOc1cc(/C=N/NC(=O)c2cc(-c3ccccc3)nc3ccccc23)ccc1O", "inhibition": "11.6%"}
{"smiles": "COc1ccccc1N1CCN(C(=O)c2cc(=O)c3cc(C)ccc3o2)CC1", "inhibition": "36.5%"}
{"smiles": "Cc1nn(Cc2ccc(F)cc2)c(C)c1NC(=O)c1cccnc1Cl", "inhibition": "-0.56%"}
{"smiles": "C=CC[C@@H](CC(=O)NCCO)C(=O)N[C@H](C)COC(=O)[C@@H](CC=C)CC(=O)OC(C)(C)C", "inhibition": "-5.11%"}
{"smiles": "CCc1ccc(-c2cc(C(=O)NCc3ccco3)c3ccccc3n2)s1", "inhibition": "45.4% (active)"}
{"smiles": "CCn1nccc1C(=O)Nc1ccc(S(=O)(=O)NC23CC4CC(CC(C4)C2)C3)cc1", "inhibition": "26.7%"}
{"smiles": "Cc1cccc(C)c1NC(=O)CSc1nnc(-c2ccccc2)n1Cc1ccc2c(c1)OCO2", "inhibition": "21.2%"}
{"smiles": "CCOC(=O)c1ccc(N2C(=O)CC(N3CC(C)OC(C)C3)C2=O)cc1", "note": "(stereo unspecified)", "inhibition": "29.9%"}
{"smiles": "CC(C)c1nccn1S(=O)(=O)c1cc([N+](=O)[O-])ccc1Cl", "inhibition": "43.6% (active)"}
{"smiles": "O=C(Nc1cccc(Cl)c1)C1CCCN(c2cnccn2)C1", "note": "(stereo unspecified)", "inhibition": "-8.48%"}
{"smiles": "COc1ccc(-c2c(C#Cc3ccsc3)c3cc(-c4ccc(CN5CCOCC5)cc4)ccc3n2C)cc1", "inhibition": "15.1%"}
{"smiles": "CCOC(=O)Cc1csc(NC(=O)COc2ccc3c(C)cc(=O)oc3c2)n1", "inhibition": "11.9%"}
{"smiles": "CC1(c2nnc(-c3ccncc3)o2)CC(c2cccnc2)=NO1", "note": "(stereo unspecified)", "inhibition": "-5.58%"}
{"smiles": "COC(=O)c1ccc(CNC(=O)C2CCC(=O)N(Cc3cccc(F)c3)C2)cc1", "note": "(stereo unspecified)", "inhibition": "-22.8%"}
{"smiles": "COc1ccc(C(=O)CN2C(=O)NC3(CCc4ccccc43)C2=O)c(OC)c1", "note": "(stereo unspecified)", "inhibition": "-9.01%"}
